Source: PubChem BioAssay
Activity calls are given as the source filed them.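 The calls were made as follows, unless noted: active = compounds whose cell count with miR-34 switched on is under 0.7 times the count with it off; inactive = the rest.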 *1 amine or outer side, *2 acyl side, *3 side chain or, on linkers, in order; H or OH if unused. Where a SMILES comes first, the peptide text is derived from it. Bridges are numbered along the chain shown (N, C = ends). Roman numbers before positions name the chains, in order. [ ]: non-standard residue; d: D form. Hexamethylenediamine = C(CCCN[*:2])CCN[*:1]; Dip = N[CH](C(=O)O)C(c1ccccc1)c1ccccc1; Chg = N[CH](C(=O)O)C1CCCCC1; NMeA = CN[CH](C)C(=O)O

Columns and labels:
[1] = sensitizers of A549 cells to miR-34 induction, primary screen, imaging, A549 dox-inducible miR-34, nuclei and caspase counts (AID 1347080); settings: A549 miR-34 inducible, Hoechst nuclei count, 48 h
[2] = survival rescue of mitochondrial mutant cells in low glucose, primary screen, MELAS cybrids, Rieske KO mouse fibroblasts, CellTiter-Glo (AID 1508586;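 active = mean z-score across replicates of 1.96 or higher in either the MELAS or the Rieske mutant cell line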;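 also: z relative to plate mean and SD of compound and empty wells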)
[3] = stronger effect = lower value, cell number ratio, induced over uninduced
[4] = measured here: relative caspase fold change +Dox/-Dox
[5] = measured here: total cells with miR-34 induction, stronger effect = lower value
[6] = measured here: total cells without miR-34 induction
[7] = MELAS cybrid survival, CellTiter-Glo 48 h, stronger effect = higher value
[8] = Rieske KO mouse fibroblast survival, CellTiter-Glo 72 h
Also: test concentration not given here.

SMILES	fold change [1, 3]	fold change [1, 4]	cell count [1, 5]	cell count [1, 6]	z-score [2, 7]	z-score [2, 8]
C#CCNC1CCc2ccccc21 (centres undefined)	1.01 (inactive)	0.344	8040	7960	-0.195 (inactive)	-0.00726
NC1CC1c1ccc(-c2cccc(O)c2)cc1 (centres undefined)	0.891 (inactive)	0.382	7530	8450	-0.398 (inactive)	0.0465
Cc1cc(C=C2SC(=S)NC2=O)c(C)n1-c1cccnc1	0.889 (inactive)	0.503	7760	8720	-0.359 (inactive)	-0.24
COc1cc(F)c(F)c(Nc2ccc(I)cc2F)c1NS(=O)(=O)C1(CC(O)CO)CC1 (centres undefined)	0.923 (inactive)	0.76	2970	3220	-0.764 (inactive)	-0.645
Cn1nc(C(C)(C)C)cc1C(=O)NC(Cc1cccc(Cl)c1)C(=O)NCC#N (centres undefined)	0.927 (inactive)	0.462	7540	8140	0.131 (inactive)	0.0966
CCNC(=O)C1OC(n2cnc3c(N)nc(NCCc4ccc(CCC(=O)O)cc4)nc32)C(O)C1O (centres undefined)	1.01 (inactive)	0.733	7450	7360	0.177 (inactive)	-0.329
CN1CCN(S(=O)(=O)c2ccc(-c3cnc(N)c(C(=O)Nc4cccnc4)n3)cc2)CC1	0.893 (inactive)	0.445	2390	2680	0.891 (inactive)	-1.29
CC1=NN(c2ccc(C(=O)O)cc2)C(=O)C1=Cc1ccc(-c2cc(C)c(C)cc2[N+](=O)[O-])o1	0.902 (inactive)	0.511	7310	8100	-0.321 (inactive)	0.107
CNc1nc(Nc2cn(C(C)(C)C#N)nc2C)ncc1C(F)(F)F	0.858 (inactive)	0.457	7920	9230	-0.302 (inactive)	0.79
CC(=O)C1CC[C@H]2[C@@H]3CC=C4CC(O)CC[C@]4(C)[C@@H]3CC[C@]12C (some centres undefined)	0.983 (inactive)	0.867	7780	7910	-0.328 (inactive)	0.251
C=C1C(CO)C(O)CC1n1cnc2c(=O)[nH]c(N)nc21 (centres undefined)	1.01 (inactive)	0.924	7270	7170	-0.366 (inactive)	-0.0519
Nc1nc(N)c2nc(-c3cccc(O)c3)cnc2n1	0.989 (inactive)	0.893	6340	6410	1.29 (inactive)	-0.0279
CC(NC(=O)C(Cc1ccccc1)NC(=O)OCc1ccccc1)C(=O)CF (centres undefined)	0.911 (inactive)	0.415	8780	9640	-0.389 (inactive)	-0.551
Cn1nccc1-c1cc(C(=O)NCc2ccc(S(C)(=O)=O)cn2)c(=O)n(-c2cccc(C(F)(F)F)c2)c1	0.851 (inactive)	0.538	8120	9540	-0.549 (inactive)	0.346
Cc1cncc(CN2CCC(=C3c4ccc(Cl)cc4CCc4cccnc43)CC2)c1	1.04 (inactive)	0.52	6230	6000	-0.369 (inactive)	-0.161
CCC1C(=O)N(C)c2cnc(Nc3ccc(C(=O)NC4CCC(N5CCN(CC6CC6)CC5)CC4)cc3OC)nc2N1C(C)C (centres undefined)	1.2 (inactive)	0.875	1460	1210	6.19 (active)	-4.08
CCN=C1N[C@@H]2C(O)C(O)C(CO)O[C@@H]2S1 (some centres undefined)	0.935 (inactive)	0.487	8710	9320	-0.533 (inactive)	-0.988
CC1(C)[C@@H](O)CC[C@@]2(C)[C@H]1CC[C@]1(C)[C@H]2C(=O)C=C2[C@H]3C[C@@](C)(C(=O)O)CC[C@]3(C)CC[C@]21C	0.897 (inactive)	0.953	7890	8800	-0.219 (inactive)	0.479
COc1c(C)c(C(=O)c2ccc(N)c(C(=O)O)c2)n2ccccc12	0.908 (inactive)	0.344	7600	8370	0.355 (inactive)	-2.17
N#CC1CCCN1C(=O)CNC12CC3CC(CC(O)(C3)C1)C2 (centres undefined)	0.959 (inactive)	0.68	8400	8750	-0.00674 (inactive)	0.11
Cc1ccccc1CN1C2=NCCN2C(=O)C2=C1CCN(Cc1ccccc1)C2	0.955 (inactive)	0.31	8710	9120	-0.516 (inactive)	0.0586
CCC(C)C(=O)OC1CC(C)C=C2C=CC(C)C(CCC3CC(O)CC(=O)O3)[C@H]21 (some centres undefined)	1.2 (inactive)	0.613	3590	2990	-0.367 (inactive)	-1.71

SMILES	fold change [1, 3]	fold change [1, 4]	cell count [1, 5]	cell count [1, 6]	z-score [2, 7]	z-score [2, 8]
CC(=O)c1cc([N+](=O)[O-])c(Sc2cccc(Cl)c2Cl)s1	0.882 (inactive)	0.345	7980	9050	-0.31 (inactive)	0.849
NCc1c[nH]c(=S)n1C1CCc2c(F)cc(F)cc2C1 (centres undefined)	0.817 (inactive)	2.13	7940	9720	-0.197 (inactive)	-0.149
COc1cc(C=CC(=O)O)ccc1O	0.929 (inactive)	0.764	7790	8380	-0.291 (inactive)	-1.2
Cc1[nH]c2ccccc2c1CCNCc1ccc(C=CC(=O)NO)cc1	0.894 (inactive)	0.866	1040	1160	-0.232 (inactive)	-2.76
Cc1ccc(C2OC(CO)C(O)C(O)C2O)cc1Cc1ccc(-c2ccc(F)cc2)s1 (centres undefined)	0.902 (inactive)	0.772	9160	10100	-0.448 (inactive)	0.478
CC1OC(OCC2OC(Oc3c(-c4ccc(OCCO)c(OCCO)c4)oc4cc(OCCO)cc(O)c4c3=O)C(O)C(O)C2O)C(O)C(O)C1O (centres undefined)	0.984 (inactive)	0.465	7700	7830	-0.513 (inactive)	-0.15
Cc1[nH]c2ccccc2c1C1=C(NCCc2ccc(F)cc2)C(=O)N(C)C1=O	0.916 (inactive)	0.466	2210	2410	-0.365 (inactive)	1.08
COc1cc(C2Oc3ccc(C4Oc5cc(O)cc(O)c5C(=O)C4O)cc3OC2CO)ccc1O (centres undefined)	0.913 (inactive)	0.744	8070	8840	-0.245 (inactive)	-0.07
CNC(=O)c1ccccc1Sc1ccc2c(C=Cc3ccccn3)n[nH]c2c1	0.918 (inactive)	0.851	2240	2440	1.15 (inactive)	-0.442
CNC(C)C(=O)NC(C(=O)N1CCCC1C(=O)NC(C(=O)NCCCCCCNC(=O)C(NC(=O)C1CCCN1C(=O)C(NC(=O)C(C)NC)C1CCCCC1)C(c1ccccc1)c1ccccc1)C(c1ccccc1)c1ccccc1)C1CCCCC1 (centres undefined) (I: H-[NMeA][Chg]P[Dip] / II: H-[NMeA][Chg]P[Dip]; linker I:C-II:C via Hexamethylenediamine; configuration not given here)	0.971 (inactive)	0.501	8750	9000	-0.461 (inactive)	-0.132
COc1cc(CCC(C)=O)ccc1O	0.964 (inactive)	0.351	7540	7830	-0.174 (inactive)	-0.0455
CC1CN(CC(=O)Nc2ccc3c(c2)Cc2cccc(-c4cc(=O)cc(N5CCOCC5)o4)c2S3)CC(C)O1 (centres undefined)	0.994 (inactive)	1.1	5760	5800	2.51 (active)	1.29
CCOc1cc2ncc(C#N)c(Nc3ccc(F)c(Cl)c3)c2cc1NC(=O)C=CCN(C)C	0.915 (inactive)	1.02	681	744	1.18 (inactive)	0.656
C[C@]12C=CC(=O)C=C1CC[C@@H]1[C@H]2C(O)C[C@@]2(C)[C@H]1CC[C@@]2(O)C(=O)CO (some centres undefined)	0.833 (inactive)	1.24	4970	5970	-0.42 (inactive)	-1.24
O=C1O[C@H](C(O)CO)C(O)C1O (some centres undefined)	0.859 (inactive)	0.731	8460	9850	-0.207 (inactive)	-0.154
C=C1CCC(O)CC1=CC=C1CCC[C@]2(C)C(C(C)C=CC(C)C(C)C)CC[C@@H]12 (some centres undefined)	0.949 (inactive)	0.581	7890	8320	-0.149 (inactive)	-0.174
O=C1CCC[C@@H]2[C@@H]3CCC[N+]4([O-])CCC[C@H](CN12)[C@@H]34 (some centres undefined)	0.977 (inactive)	0.789	9620	9840	-0.359 (inactive)	0.579
CCN(CC)CCOC(=O)c1ccc(N)cc1Cl	0.9 (inactive)	1.29	9150	10200	-0.309 (inactive)	-0.153
CCC(CC)(NC(=O)C(C)C)C(=O)NC(CCCN=C(N)N)C(=O)NC1(C(=O)NC(c2ccc(F)cc2)c2ccc(F)cc2)CCCC1 (centres undefined)	0.936 (inactive)	0.709	9110	9730	-0.415 (inactive)	-0.654
Cc1c(C(=O)Nc2ccc(N3CC(C)OC(C)C3)nc2)cccc1-c1ccc(OC(F)(F)F)cc1 (centres undefined)	0.962 (inactive)	0.609	6270	6520	-0.33 (inactive)	0.503
COc1ccc(CNc2nc(N3CCCC3CO)ncc2C(=O)NCc2ncccn2)cc1Cl (centres undefined)	0.988 (inactive)	1.09	8210	8300	-0.603 (inactive)	-0.114
C=CCc1cccc(C=NNC(=O)CN2CCN(Cc3ccccc3)CC2)c1O	0.992 (inactive)	0.755	3820	3850	-0.146 (inactive)	-1.03
